# Reference: PMC6919601, “Identification of Plasmodium dipeptidyl aminopeptidase allosteric inhibitors by high throughput screening” (PLoS ONE, 2019)
# Screen size: about 110,000 compounds; about 230 (0.21%) showed an effect of 50% or more. The entries come from a sample that favours strong results as a whole.
# Target: DPAP1 (Plasmodium falciparum, UniProt Q8IIJ9)
# Assay: primary screen, percent inhibition; read by cleavage of a fluorogenic dipeptide substrate; higher = more effect of the substance
# Parameters: species or system P. falciparum D10 trophozoite lysates; single well
# 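Also: 30 min substrate incubation versus DMSO and 10 µM JCP410 controls.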
# Chain of DPAP1 (Q8IIJ9 whole entry, looked up): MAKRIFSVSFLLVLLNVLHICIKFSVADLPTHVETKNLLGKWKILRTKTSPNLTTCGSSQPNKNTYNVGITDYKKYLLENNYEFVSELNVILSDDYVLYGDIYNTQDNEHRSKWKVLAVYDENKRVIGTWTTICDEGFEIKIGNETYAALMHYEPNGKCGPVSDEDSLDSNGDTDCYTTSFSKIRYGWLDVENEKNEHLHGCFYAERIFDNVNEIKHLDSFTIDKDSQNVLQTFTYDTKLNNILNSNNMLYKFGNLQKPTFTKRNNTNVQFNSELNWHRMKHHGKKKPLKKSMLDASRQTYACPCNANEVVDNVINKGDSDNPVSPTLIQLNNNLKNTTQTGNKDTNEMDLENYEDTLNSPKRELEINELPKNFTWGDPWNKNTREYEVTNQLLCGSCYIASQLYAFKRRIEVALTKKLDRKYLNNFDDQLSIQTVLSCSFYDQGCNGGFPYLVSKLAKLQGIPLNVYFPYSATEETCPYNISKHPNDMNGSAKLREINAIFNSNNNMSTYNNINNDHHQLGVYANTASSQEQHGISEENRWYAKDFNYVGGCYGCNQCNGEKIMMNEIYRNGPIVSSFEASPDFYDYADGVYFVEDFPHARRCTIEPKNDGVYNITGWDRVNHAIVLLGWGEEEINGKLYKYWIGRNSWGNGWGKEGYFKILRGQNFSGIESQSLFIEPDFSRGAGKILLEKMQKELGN
row,SMILES,% Inhibition @ 10 uM
1,Cc1ccccc1OCC(O)CN1CCN(CC(O)COc2ccccc2C)CC1 (stereo not drawn),-0.053%
2,O=c1c2c3c(sc2[nH]c(=S)n1Cc1ccccc1)CCC3,21%
3,Cc1ccc(C2CC(=O)N3CN(C(C)c4ccccc4)CSC3=C2C#N)cc1 (stereo not drawn),10.6%
4,CC(=O)c1cccc(NC(=O)c2ccc(N(C)S(=O)(=O)c3ccc(C)cc3)cc2)c1,5.24%
5,Cc1cc(C)nc(SC(=O)c2ccc(Cl)cc2Cl)n1,-5.13%
6,O=C(NCc1ccco1)c1ccc(CN2CC(=O)N3CCCCC3C2=O)cc1 (stereo not drawn),3.7%
7,CCOC(=O)c1c(C)nc(C)c(C(=O)OCC)c1-c1ccc(OC)cc1,-1.96%
8,CCOC(=O)c1cc(-c2ccccc2)n(CCC(=O)N2CCCC(C)C2)c1C (stereo not drawn),1.2%
9,CC(=O)ONc1ccc(NC=C2C(=O)N(C)C(=O)N(C)C2=O)cc1,8.6%
10,CCc1c(C)sc(NC(=O)Cc2ccc(OC)c(OC)c2)c1C(N)=O,16.2%
11,COc1ccc2cc3cc(C(=O)NCCN4CCN(Cc5ccccc5)CC4)sc3nc2c1,94.4%
12,CC(=O)ON1C(=O)C(c2ccccc2)=C(c2ccccc2)C1=O,82%
13,O=[N+]([O-])c1c(NCCO)cc(Cl)c2nonc12,5.66%
14,Cc1cc(/C=C2/SC(=O)N(C(C)C)C2=O)c(C)n1-c1ccncc1,-0.68%
15,C/N=C1/S/C(=C\c2ccc(N3Cc4ccccc4C3)cc2)C(=O)N1C,-5.19%
16,N#Cc1c(C(F)(F)F)cc(-c2cccs2)nc1SCc1nc(N)nc(N2CCOCC2)n1,64.2%
17,c1ccc2c(Cc3c[nH]c4ccccc34)c[nH]c2c1,-0.0372%
18,CCCSc1nc(N)c2c3c(sc2n1)CCCC3,10.6%
19,COc1cc(CN2CCN(c3cccc(C)c3C)CC2)cc(OC)c1,55.4%
20,COc1ccc(OC)c(NC(=O)c2ccc(OC(C)C)cc2)c1,-1.88%
21,COc1ccc(C2C3CCc4ccc(OC)cc4C3=NN2/C(C)=C/C(C)=O)cc1 (stereo not drawn),22.9%
22,CCCCNc1cc(O)c(CC(=O)Nc2ccccc2)c2cc(OC)c(OC)cc12,25.7%
23,N#Cc1cnn(-c2cc(Oc3ccccc3)nc(-c3ccccc3)n2)c1N,-0.941%
24,Cc1cc2ccccc2n1CCNC(=O)C(c1ccccc1)c1ccccc1,-4.89%

row,SMILES,% Inhibition @ 10 uM
1,Cc1cccc(-n2c(C)cc(/C=C3\C(=N)N4N=C(S(C)(=O)=O)SC4=NC3=O)c2C)c1,52.6%
2,COC(=O)/C(C#N)=C/c1ccc(C)o1,-0.256%
3,CCc1cccc(C)c1NC(=O)c1cc(OC)cc(OC)c1,15.2%
4,CC1=CC2=NC(=O)/C(=C\c3ccc(OCc4ccccc4C)cc3)C(=N)N2O1,3.63%
5,O=C(Nc1cccc(Cl)c1)N1CCC(Cc2ccccc2)CC1,0.727%
6,c1ccc(Cc2c[nH]c3ccccc23)cc1,0.736%
7,COc1ccc(-c2cc(C(F)(F)F)nc(SCC(=O)N3CCOCC3)n2)cc1,-8.55%
8,COc1cccc(C(=O)Nc2ccc(C(C)C)cc2)c1,-1.25%
9,COc1ccc(C(=O)CCNC(C)C(=O)O)cc1 (stereo not drawn),5.85%
10,CCOc1ccc(C2CC(=O)N3CN(Cc4ccccc4)CSC3=C2C#N)cc1 (stereo not drawn),48.5%
11,Cc1nn(C)c2c1c(-c1ccccc1)cc(=O)n2Cc1cccc(F)c1,2.65%
12,CC1=C(C#N)C(c2ccccc2)C2=C(O)CC(C)(C)CC2=N1 (stereo not drawn),2.41%
13,CCCNC(=O)Cn1nc(C)n2c(cc3cc(OC)ccc32)c1=O,4.84%
14,COc1cccc(/C=C2/SC(=O)N(CC(=O)Nc3ccc(C)cc3)C2=O)c1O,30.1%
15,CCc1nnc(NC(=O)CSc2nc(N)nc(SC)c2C#N)s1,-1.68%
16,COc1ccc(/C=C/C(=O)N2c3ccccc3C(C)(c3ccccc3)CC2(C)C)cc1 (stereo not drawn),56.6%
17,COc1ccc(Cl)cc1N(CC(=O)Nc1ccc(C(C)C)cc1)S(C)(=O)=O,0.324%
18,Cc1c(CC(C)C)nc(N)c(C#N)c1-c1ccc(F)cc1,2.92%
19,CCCOc1ccc(C(=O)CCNC(C(=O)O)C(C)C)cc1 (stereo not drawn),2.8%
20,NC(=O)c1c(NC(=O)C2CC2)sc2c1CCCCCC2,5.39%
21,OC(COc1cccc2ccccc12)CN1CCN(CC(O)COc2cccc3ccccc23)CC1 (stereo not drawn),51.4%
22,Cc1cc(-c2ccc(O)cc2)nc2ccc3ccccc3c12,-1.97%
23,O=C1C(c2ccccc2)=C(c2ccccc2)C(=O)N1O,3.25%
24,Cc1sc2[nH]c(=S)n(-c3ccc(Cl)cc3)c(=O)c2c1C,51.2%

row,SMILES,% Inhibition @ 10 uM
1,CCn1c2ccc(OC)cc2c2nnc(S)nc21,79.3%
2,COc1cccc(CNC(=O)CNC(=S)N(Cc2ccccc2)Cc2cccnc2)c1,-0.406%
3,N#CC1=C(N)SC(N)=C(C#N)C1c1c(Cl)cccc1Cl,28.7%
4,O=C1C(Sc2ccccc2)=C(O)c2cccc3cccc1c23,68.7%
5,CCOc1cc(Br)c(C=C2C(=O)NC(=O)NC2=O)cc1OC,-2.39%
6,Cc1cc(C)c2oc(C(=O)Nc3nnc(C)s3)cc(=O)c2c1,-3.24%
7,CCc1nc2ccccc2c(NC(=O)CN2CCCC2)c1C,-4.96%
8,COc1ccc2nc3sc(C(=O)NCCN4CCOCC4)cc3cc2c1,3.07%
9,O=C(Nc1cnn(Cc2ccccc2)c1)C1CCCC1,-1.78%
10,Oc1nc(SCc2ccccc2)nc(O)c1Cc1ccccc1,-2.12%
11,Cc1cccc(NS(=O)(=O)c2ccccc2)n1,-3.56%
12,Cc1ccc(OCCNC(=O)Cn2cnc3c(=O)n(C)c(=O)n(C)c32)cc1C,-9.26%
13,Cc1ccc(S(=O)(=O)N2CCCN(S(=O)(=O)c3ccc(C)c(C)c3)CC2)cc1C,22.6%
14,COc1ccc(-c2cc(-c3ccccc3)nc(N3CCOCC3)n2)cc1OC,-2.6%
15,COC(=O)C(O)(c1ccc(N)cc1)C(F)(F)F (stereo not drawn),0.937%
16,CCn1c2ccccc2c2nnc(S)nc21,38%
17,NC(=O)c1c(NC(=O)C23CC4CC(CC(C4)C2)C3)sc2c1CCCCC2,52.3%
18,CC(NC(=O)c1cccs1)c1cc2c(cc1Cl)OCCCO2 (stereo not drawn),-1.28%
19,CCCCc1nc(N)c(C#N)c(-c2ccccc2)c1CCC,97.8%
20,CC1CC2(C)CC(C(=O)O2)C1C(=O)O (stereo not drawn),-1.76%
21,O=C1/C(=C/c2ccc3nccnc3c2)CC/C1=C\c1ccc2nccnc2c1,-0.503%
22,COC(=O)c1cc2c(C)nn(-c3ccccc3)c2s1,4.7%
23,COc1ccccc1Oc1ccc(S(=O)(=O)Nc2cccc(C(C)=O)c2)cc1,67.2%
24,CCOC(=O)c1noc2c1COc1ccccc1-2,-1.51%

row,SMILES,% Inhibition @ 10 uM
1,Cc1ccc2nc3c(cc(C(=O)NCC4CCCO4)c(=N)n3CCc3ccccc3)c(=O)n2c1 (stereo not drawn),0.279%
2,O=C(Nc1ccccc1)N1CCN(c2ccccc2)CC1,1.33%
3,c1ccc2c(Cc3nn[nH]n3)c[nH]c2c1,85%
4,O=C(Nc1cnc2ccccc2c1O)N1CCC(Cc2ccccc2)CC1,5.43%
5,CS(=O)(=O)c1sc2nc(-c3ccc(Br)cc3)cc(-c3ccccc3)c2c1N,-1.93%
6,COCC(=O)Nc1nc2nccc(C)n2n1,-1.31%
7,O=C(NCC(=O)N1CCOCC1)c1ccccc1,15.6%
8,Cc1cc2nnc(SCC(=O)O)n2c2ccccc12,-2.19%
9,Cn1cc(Br)c(C(=O)Nc2sc3c(c2C(N)=O)CCCCC3)n1,51.9%
10,CCc1[nH]c2ccccc2c1C(C)c1cccnc1 (stereo not drawn),-4.49%
11,CCC(C)C(NCCC(=O)c1ccc(Br)cc1)C(=O)O (stereo not drawn),-7.23%
12,CCOC(=O)C1=C(O)/C(=C\c2ccccc2OC)N=C1C,-1.6%
13,O=C(Cc1nnc(-c2ccc(Br)cc2)o1)NC1CCN(Cc2ccccc2)CC1,2.28%
14,CCOc1ccc(C2CC(=O)N3CN(CCc4ccccc4)CSC3=C2C#N)cc1 (stereo not drawn),71.1%
15,COc1ccc2cc3cc(C(=O)NCCN(C)C)oc3nc2c1,-1.54%
16,COCCN1C(=O)/C(=C/c2ccc(C)cc2)S/C1=N\c1ccccc1,-11.1%
17,CCc1ccc(CNC(=O)C(CC)n2nc(C)c3sc4ccccc4c3c2=O)cc1 (stereo not drawn),90.8%
18,CN(C)c1ccc(NC(=O)NC2CCCCC2)cc1,-12.2%
19,N#Cc1c(-c2ccc3c(c2)OCO3)cc(-c2ccccc2)nc1S,11.7%
20,CCC1(C)Cc2c(sc3nc(SC)nc(O)c23)CO1 (stereo not drawn),8.9%
21,O=C(c1cccnc1)c1conc1C(=O)c1ccc(Br)cc1,91.9%
22,CC(=O)Nc1ccc(Oc2cccc(Oc3ccc(NC(C)=O)cc3)c2)cc1,-6.02%
23,Cc1cc(C)c2c(-n3cccc3)nn(CC(=O)N3CCCCCC3)c2n1,-3.52%
24,Cn1cc(Br)c(C(=O)Nc2sc3c(c2C(N)=O)CCC3)n1,1.02%
